JMJD2A Tudor – JMJD2A Tudor domain (human) inhibition; AID 504339; O75164; hit rate 4.4% among 390,000; AlphaScreen JMJD2A-Tudor / H3K4me3 peptide binding; Potency, µM (series often up to 114 µM), most hits filed as inhibitors; note: nearly all actives have a fitted effect of over 50% in size
HP1b chromo inh – inhibitors of HP1-beta chromodomain binding to methylated histone tails. AlphaScreen HP1-beta / biotin-H3K9me3 peptide binding. P83916. hit rate 0.56% among 390,000. Potency, µM (top dose mostly 114 µM), actives largely listed as inhibitors; note: nearly all actives have a fitted effect of over 70% in size
Target sequence (P83916 whole entry, looked up): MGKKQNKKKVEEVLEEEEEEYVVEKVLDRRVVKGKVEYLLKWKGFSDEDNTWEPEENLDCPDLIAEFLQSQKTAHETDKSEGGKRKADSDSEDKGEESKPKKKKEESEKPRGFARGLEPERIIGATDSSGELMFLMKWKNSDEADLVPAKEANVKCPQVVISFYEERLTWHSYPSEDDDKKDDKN
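Compound inhibition of the preformed complex between 50 nM HP1-beta and 50 nM biotinylated H3K9me3 peptide was read by AlphaScreen. Buffer was PBS pH 7.4 with 0.01% Tween-20. Incubations ran 30 min at room temperature, with 10 ug/mL donor/acceptor beads.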
L3MBTL1 inh – L3MBTL1 (human) inhibition. Q9Y468. Potency, µM (highest dose often 57.1 µM), hits mostly inhibitors. AlphaScreen L3MBTL1–H3K9me1 peptide binding. hit rate 0.66% among 230,000; note: nearly all actives have a fitted effect of over 60% in size
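Displacement of a biotinylated histone H3(1-15) peptide monomethylated at Lys9 (75 nM) from L3MBTL1 (50 nM) was measured by AlphaScreen after a 30 min room-temperature compound incubation; cefsulodin titration served as intraplate control.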
Sfp PPTase inh – inhibitors of Bacillus subtilis Sfp phosphopantetheinyl transferase. Q9F4F7. Biochemical Sfp PPTase activity, qHTS. Potency, µM, actives largely listed as inhibitors. hit rate 3.5% among 310,000;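 note: the enzyme is Sfp with the accession as filed and its product quenches rhodamine fluorescence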
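Fluorescence-quenching assay with 15 nM Sfp, 5 uM rhodamine-CoA and 12.5 uM BHQ-2-labelled ybbR peptide in pH 7.6 Hepes/MgCl2 buffer. Enzyme was pre-incubated with compound for 15 min at room temperature. Rate was taken from the 30-min fluorescence change (525/598 nm).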
BAZ2B inh – BAZ2B (human) inhibition; hit rate 4.4% among 360,000; AlphaScreen BAZ2B-H3K14Ac peptide displacement; Potency, µM (series often up to 114 µM), most hits filed as inhibitors; Q9UIF8; note: nearly all actives have a fitted effect of over 60% in size
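BAZ2B (50 nM) with biotin-H3(5-23)K14Ac peptide (50 nM) in PBS pH 7.4, 0.01% Tween-20, preformed 30 min, then compound 30 min at room temperature; top concentration 110uM. AlphaScreen streptavidin donor/nickel chelate acceptor beads (10 ug/mL final), 20 min dark, signal read.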
G9a inh – blocks human histone lysine methyltransferase G9a | Q96KQ7 | G9a H3K9 monomethylation, AlphaScreen, 2 h | Potency, µM (top dose mostly 102 µM), most hits filed as inhibitors | hit rate 8.8% among 350,000; note: nearly all actives have a fitted effect of over 75% in size
Target sequence (Q96KQ7 913-1193 limits assumed): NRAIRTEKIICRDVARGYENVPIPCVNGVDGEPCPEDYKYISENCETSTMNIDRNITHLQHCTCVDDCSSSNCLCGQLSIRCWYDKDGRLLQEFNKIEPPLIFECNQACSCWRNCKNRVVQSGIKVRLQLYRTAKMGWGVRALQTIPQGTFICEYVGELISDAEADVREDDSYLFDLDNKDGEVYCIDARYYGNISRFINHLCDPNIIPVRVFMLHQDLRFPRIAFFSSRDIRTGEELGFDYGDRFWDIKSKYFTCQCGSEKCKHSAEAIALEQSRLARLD
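AlphaScreen read-out: biotin-H3K9 peptide (500 nM) methylation by 20 nM enzyme with 20 uM SAM, 2 h at room temperature after 15 min compound preincubation; anti-monomethyl H3K9 antibody plus donor/acceptor beads, 10 min dark.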
Of the large screens only hits and unclear results are named; the others gave an inactive call. The list is not random: actives were taken first. Their share in the collection is about 12%. Calls come from the whole dose curve; as a rule, active = well fitted curve in the direction sought with a large enough effect; inconclusive = small, poorly fitted or top-dose-only effect, or another doubt; inactive = no such curve, though single readings can be large; an effect the other way counts as inactive or inconclusive.

Cc1ccc(S(=O)(=O)N2CCOCC2)cc1NC(=O)Nc1ccc([N+](=O)[O-])cc1	none (no result: Sfp PPTase inh, BAZ2B inh, G9a inh)
CCn1c(CCc2ccccc2)n[nH]c1=S	JMJD2A Tudor 3.5µM
Cc1ccccc1OC(=O)n1c(=S)oc2cc(Cl)ccc21	JMJD2A Tudor 35.5µM, G9a inh 1.12µM (no result: L3MBTL1 inh)
CCOC(=O)c1cnc(-n2[nH]c(C)c(Cc3ccccc3)c2=O)[nH]c1=O	JMJD2A Tudor 7.9µM, L3MBTL1 inh 2.8µM, BAZ2B inh 2µM
CCc1nn2c(=O)cc(COc3ccc(/C=C(\C#N)C(=O)Nc4ccc(F)cc4)cc3OC)nc2s1	none (no result: L3MBTL1 inh, Sfp PPTase inh)
CN1C(=O)CC(Sc2ccccc2C(=O)O)C1=O (stereo unspecified)	none
CC(CCc1ccccc1)N1CCN(Cc2ccccc2)CC1 (stereo unspecified)	JMJD2A Tudor 2.2µM, HP1b chromo inh 45µM, BAZ2B inh 50µM, G9a inh 11µM
CCCN(CCC)CCCNC(=S)Nc1ccc2nc(N3CCN(C)CC3)cc(C)c2c1	G9a inh 40µM (no result: L3MBTL1 inh)
Cc1ccc(S(=O)(=O)N2CCN(C(=O)CCc3c[nH]c4ccccc34)CC2)c(C)c1	G9a inh 8.9µM (no result: Sfp PPTase inh)
O=C(Nc1nnc(-c2ccco2)o1)c1ccc(Cl)s1	BAZ2B inh inconclusive, G9a inh 79µM (no result: L3MBTL1 inh)
COC(=O)C1(C)NCCc2c1[nH]c1ccccc21 (stereo unspecified)	none (no result: Sfp PPTase inh)
O=C(N1CCOCC1)N1CCN(S(=O)(=O)c2ccc(F)cc2)CC1	G9a inh inconclusive
O=C(/C=C/Nc1ccccc1)c1ccccc1	BAZ2B inh inconclusive (no result: L3MBTL1 inh)
COc1cccc(-c2cc(NCc3cccs3)ncn2)c1	none (no result: JMJD2A Tudor, HP1b chromo inh, L3MBTL1 inh, BAZ2B inh, G9a inh)
CC1C(=O)N2CCCc3cc(S(=O)(=O)N(C)c4ccccc4)cc1c32 (stereo unspecified)	BAZ2B inh 56.2µM (no result: L3MBTL1 inh, G9a inh)
Cc1ccc2cc3c(N)c(C(=O)N4CCOCC4)sc3nc2c1	G9a inh 28µM
CSc1nnc(NC(=O)c2ccc(S(=O)(=O)N(C)C)cc2)s1	G9a inh 22.4µM (no result: L3MBTL1 inh)
COc1ccc(NC(=O)Nc2cccc(-c3cn4cccnc4n3)c2)cc1	none (no result: L3MBTL1 inh, Sfp PPTase inh)
COC(=O)c1c(NC(=O)COC(=O)CNC(=O)c2ccco2)sc(C)c1C	none
CCOC(=O)c1c(C)[nH]c(C)c1C(=O)COC(=O)/C=C/c1cccc(Cl)c1	JMJD2A Tudor inconclusive, HP1b chromo inh inconclusive, BAZ2B inh inconclusive
O=C(CSC(=S)N1CCOCC1)Nc1nc(=O)c2ccccc2s1	Sfp PPTase inh 79µM, G9a inh 4µM (no result: JMJD2A Tudor, HP1b chromo inh)
CN(C)c1ccc(N2C(=O)CC(Sc3ccccc3C(=O)O)C2=O)cc1 (stereo unspecified)	JMJD2A Tudor inconclusive, Sfp PPTase inh 44.7µM, BAZ2B inh inconclusive, G9a inh 1.41µM
CCOC(=O)C1=C(C)N(c2ccc(C)cc2)C(=O)/C1=C\c1ccc(O)c(OC)c1	JMJD2A Tudor 8.9µM, HP1b chromo inh inconclusive, Sfp PPTase inh 45µM, BAZ2B inh 45µM (no result: G9a inh)
COc1ccc(CNCCC(c2ccccc2)c2ccc3c(c2)OCO3)cc1 (stereo unspecified)	Sfp PPTase inh 35.5µM, BAZ2B inh inconclusive, G9a inh 20µM
Cc1ccc(COc2ccccc2C(=S)N2CCCC2)cc1	Sfp PPTase inh 25µM, G9a inh 13µM
CCC(=O)C1=C(c2cccc([N+](=O)[O-])c2)N(C(=O)CC)n2c(nnc2-c2ccccc2)S1	none (no result: L3MBTL1 inh, Sfp PPTase inh)
O=C(NCc1ccncc1)c1ccc(NS(=O)(=O)c2ccccc2)cc1	none (no result: L3MBTL1 inh, Sfp PPTase inh, BAZ2B inh, G9a inh)
CCOC(=O)c1cnc2cc(C(F)(F)F)ccc2c1Nc1ccc(F)cc1F	none (no result: L3MBTL1 inh, Sfp PPTase inh)
CS(=O)(=O)N1CCC2(CCN(Cc3ccc(C#N)cc3)CC2)CC1	none (no result: JMJD2A Tudor, HP1b chromo inh, L3MBTL1 inh, BAZ2B inh)
CC(C)(C)C1CCC(=NNc2ncc(C(F)(F)F)cc2Cl)CC1 (stereo unspecified)	BAZ2B inh 79µM (no result: L3MBTL1 inh)
Cn1c(SCC(=O)Nc2ccc(N3CCOCC3)cc2)nnc1-c1ccco1	none (no result: L3MBTL1 inh)
Cc1ccc2c(c1)cc1c(=O)n(Cc3ccccc3Cl)nc(C)n12	none (no result: L3MBTL1 inh, Sfp PPTase inh)
COc1cc(SC)ccc1C(=O)NCCOc1ccc(Cl)cc1	none
O=[N+]([O-])c1ccc(Nc2cccc(F)c2)nc1	G9a inh 50.1µM
COc1ccc(/C=C/C(=O)Nc2ccc3nc4n(c(=O)c3c2)CCCC4)cc1OC	none (no result: L3MBTL1 inh)
COc1ccc(C/C(N)=N/OC(=O)CCc2ccccc2)cc1	none (no result: L3MBTL1 inh)
